Assay results taken from PubChem BioAssay (EPA / NIEHS).
Several values for one entry are separate records, joined by “and”; a condition that tells them apart may be missing. Equal entries are not always repeated. Some compounds were tested as several samples or in several runs, with calls that do not always agree. Activity calls are given as the source filed them. The calls were made as follows: active = hit-call score of the fitted dose curve at least 0.9, where 1 is the maximum; inactive = score below 0.9.

Tests used:
[1] = read-out: Urokinase-type plasminogen activator receptor (uPAR), PLAUR (gene 5329); assay: BSK_4H_uPAR: BioMAP Diversity Plus: 4H Assay for Urokinase-type plasminogen activator receptor (uPAR) Biomarker Activity (AID 2283030); details: primary human endothelial cells (HUVEC); actives raise or lower the signal
Procedure, shortened: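 Human umbilical vein endothelial cells in the 4H system, 24 h after chemical dosing. Cell-surface uPAR measured by ELISA, fitted in both directions versus DMSO; cytotoxicity checked by SRB total protein in parallel cultures.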

[2] = read-out: Vascular endothelial growth factor receptor 2 (Homo sapiens) (UniProt P35968); assay: BSK_4H_VEGFRII: BioMAP Diversity Plus: 4H Assay for Vascular endothelial growth factor receptor 2 (VEGFR2) Biomarker Activity (AID 2283031); details: primary human endothelial cells (HUVEC); actives raise or lower the signal;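 as to AC50: cell-surface VEGFR2 protein level quantified by ELISA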
Procedure, shortened: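 Primary human umbilical vein endothelial cells (4H system), 24 h exposure; cell-surface VEGFR2 measured by ELISA. Bidirectional fitting versus DMSO; cytotoxicity checked in parallel by SRB total-protein staining.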

[3] = read-out: Human Leukocyte Antigen - DR isotype (HLADR), HLA-DRA (gene 3122); assay: BSK_BE3C_HLADR: BioMAP Diversity Plus: BE3C Assay for Human Leukocyte Antigen - DR isotype (HLADR) Biomarker Activity (AID 2283032); details: primary human bronchial epithelial cells; actives raise or lower the signal
Procedure, shortened: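 Cell-surface HLA-DR ELISA readout at 24 h after dosing in the BE3C primary human lung bronchial epithelial system; gain or loss of signal against DMSO, with parallel sulforhodamine B staining of total protein for overt cytotoxicity.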

[4] = read-out: Vascular cell adhesion molecule 1 (VCAM1), VCAM1 (gene 7412); assay: BSK_4H_VCAM1: BioMAP Diversity Plus: 4H Assay for Vascular cell adhesion molecule 1 (VCAM1) Biomarker Activity (AID 2283033); details: primary human endothelial cells (HUVEC); actives raise or lower the signal
Procedure, shortened: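 VCAM-1 ELISA read 24 h after chemical dosing of HUVEC in the BioMAP 4H system, with gain or loss of signal fitted relative to DMSO. Parallel SRB staining (560 nm) checked overt cytotoxicity.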

[5] = read-out: Transforming growth factor beta 1 (TGFb1), TGFB1 (gene 7040); assay: BSK_BE3C_TGFb1: BioMAP Diversity Plus: BE3C Assay for Transforming growth factor beta 1 (TGFb1) Biomarker Activity (AID 2283036); details: primary human bronchial epithelial cells; actives raise or lower the signal
Procedure, shortened: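 ELISA readout of TGF-b1 from human lung bronchial epithelial primary cells, taken 24 h post-treatment. Gain or loss of signal fitted relative to DMSO baseline, with parallel SRB staining for overt cytotoxicity.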

[6] = read-out: Plasminogen activator inhibitor-1 (PAI1), SERPINE1 (gene 5054); assay: BSK_BE3C_PAI1: BioMAP Diversity Plus: BE3C Assay for Plasminogen activator inhibitor-1 (PAI1) Biomarker Activity (AID 2283037); details: primary human bronchial epithelial cells; actives raise or lower the signal
Procedure, shortened: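 PAI-1 was measured by ELISA in human primary bronchial epithelial cultures 24 h after chemical dosing, with cytotoxicity checked by SRB total-protein staining in parallel cultures. Activity was fitted in both directions relative to DMSO.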

[7] = read-out: Urokinase-type plasminogen activator receptor (uPAR), PLAUR (gene 5329); assay: BSK_BE3C_uPAR: BioMAP Diversity Plus: BE3C Assay for Urokinase-type plasminogen activator receptor (uPAR) Biomarker Activity (AID 2283039); details: primary human bronchial epithelial cells; actives raise or lower the signal
Procedure, shortened: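 uPAR levels were measured by ELISA after 24 h compound treatment of primary human bronchial epithelial cells, fitted in both directions relative to DMSO. Parallel SRB staining served as the cytotoxicity read-out.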

[8] = read-out: Interleukin-6 (IL6), IL6 (gene 3569); assay: BSK_CASM3C_IL6: BioMAP Diversity Plus: CASM3C Assay for Interleukin-6 (IL6) Biomarker Activity for (AID 2283040); details: primary human coronary artery smooth muscle cells; actives raise or lower the signal
[9] = read-out: Tissue plasminogen activator (tPA), PLAT (gene 5327); assay: BSK_BE3C_tPA: BioMAP Diversity Plus: BE3C Assay for Tissue plasminogen activator (tPA) Biomarker Activity (AID 2283041); details: primary human bronchial epithelial cells; actives raise or lower the signal;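 also: tPA level quantified by ELISA one day after compound addition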
Procedure, shortened: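 tPA measured by ELISA 24 h after dosing human primary bronchial epithelial cells (BE3C system). Changes in either direction were fitted against DMSO. Parallel cultures were stained with SRB to flag overt cytotoxicity.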

[10] = read-out: Interleukin-8 (IL8), CXCL8 (gene 3576); assay: BSK_CASM3C_IL8: BioMAP Diversity Plus: CASM3C Assay for Interleukin-8 (IL8) Biomarker Activity (AID 2283042); details: primary human coronary artery smooth muscle cells; actives raise or lower the signal;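 also: IL-8 protein level quantified by ELISA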
[11] = read-out: Human Leukocyte Antigen - DR isotype (HLADR), HLA-DRA (gene 3122); assay: BSK_CASM3C_HLADR: BioMAP Diversity Plus: CASM3C Assay for Human Leukocyte Antigen - DR isotype (HLADR) Biomarker Activity (AID 2283043); details: primary human coronary artery smooth muscle cells; actives raise or lower the signal;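 also: cell-surface HLA-DR protein level quantified by ELISA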
[12] = read-out: Macrophage colony-stimulating factor (MCSF), CSF1 (gene 1435); assay: BSK_CASM3C_MCSF: BioMAP Diversity Plus: CASM3C Assay for Macrophage colony-stimulating factor (MCSF) Biomarker Activity (AID 2283044); details: primary human coronary artery smooth muscle cells; actives raise or lower the signal;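 also: M-CSF protein amount quantified by ELISA after 24 h exposure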
[13] = read-out: Low-density lipoprotein receptor (LDLR), LDLR (gene 3949); assay: BSK_CASM3C_LDLR: BioMAP Diversity Plus: CASM3C Assay for Low-density lipoprotein receptor (LDLR) Biomarker Activity (AID 2283045); details: primary human coronary artery smooth muscle cells; actives raise or lower the signal;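 also: LDLR protein level on the cell surface quantified by ELISA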
[14] = read-out: Monocyte Chemoattractant Protein-1 (MCP1), CCL2 (gene 6347); assay: BSK_CASM3C_MCP1: BioMAP Diversity Plus: CASM3C Assay for Monocyte Chemoattractant Protein-1 (MCP1) Biomarker Activity (AID 2283046); details: primary human coronary artery smooth muscle cells; actives raise or lower the signal;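 also: MCP-1 level quantified by ELISA 24 h after dosing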
[15] = BSK_CASM3C_Proliferation: Cell Proliferation Assessment in the BioMAP Diversity Plus: CASM3C Assay (AID 2283047); details: primary human coronary artery smooth muscle cells;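 also: sulforhodamine B total protein stain as relative cell number at 560 nm; sub-confluent cells exposed 48 h before staining; fitted both ways against DMSO so gain or loss of cell number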
[16] = read-out: Monokine induced gamma interferon (MIG), CXCL9 (gene 4283); assay: BSK_CASM3C_MIG: BioMAP Diversity Plus: CASM3C Assay for Monokine induced gamma interferon (MIG) Biomarker Activity (AID 2283048); details: primary human coronary artery smooth muscle cells; actives raise or lower the signal;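 also: MIG protein level measured by ELISA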
[17] = read-out: Interferon-gamma inducible Protein 10 (IP10), CXCL10 (gene 3627); assay: BSK_BE3C_IP10: BioMAP Diversity Plus: BE3C Assay for Interferon-gamma inducible Protein 10 (IP10) Biomarker Activity (AID 2283034); details: primary human bronchial epithelial cells; actives raise or lower the signal
Procedure, shortened: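 IP-10 quantified by ELISA in human primary bronchial epithelial cell cultures at 24 hours post-dosing. Gain or loss of signal fitted relative to DMSO; parallel SRB staining assessed overt cytotoxicity.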

[18] = read-out: urokinase plasminogen activator (uPA), PLAU (gene 5328); assay: BSK_BE3C_uPA: BioMAP Diversity Plus: BE3C Assay for urokinase plasminogen activator (uPA) Biomarker Activity (AID 2283038); details: primary human bronchial epithelial cells; actives raise or lower the signal;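 also: uPA protein level quantified by ELISA in cell cultures; uPA read one day after compound addition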
Procedure, shortened: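 Primary human bronchial epithelial cells, uPA measured by ELISA 24 h after dosing. Bidirectional change relative to DMSO; cytotoxicity checked in parallel cultures by sulforhodamine B total-protein staining.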

[19] = read-out: serum amyloid A (SAA), SAA1 (gene 6288); assay: BSK_CASM3C_SAA: BioMAP Diversity Plus: CASM3C Assay for serum amyloid A (SAA) Biomarker Activity (AID 2283049); details: primary human coronary artery smooth muscle cells; actives raise or lower the signal;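 also: SAA protein level quantified by ELISA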
[20] = read-out: Monokine induced gamma interferon (MIG), CXCL9 (gene 4283); assay: BSK_BE3C_MIG: BioMAP Diversity Plus: BE3C Assay for Monokine induced gamma interferon (MIG) Biomarker Activity (AID 2283035); details: primary human bronchial epithelial cells; actives raise or lower the signal
Procedure, shortened: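 ELISA quantified MIG after 24 h exposure of primary bronchial epithelial cultures, analysed in both directions relative to DMSO. Cytotoxicity tracked in parallel cultures by sulforhodamine B staining.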

Measured: AC50

CCC(=O)Nc1ccc(Cl)c(Cl)c1
active: [5] 3.97 µM
not listed: [17] | [18] | [19] | [20]
inactive: all other assays above

CN(C)[C@@H]1C(=O)C(C(N)=O)=C(O)[C@@]2(O)C(=O)C3=C(O)c4c(O)cccc4[C@@](C)(O)[C@H]3[C@H](O)[C@@H]12
inactive: [1] | [2] | [3] | [4] | [17] | [5] | [6] | [18] | [7] | [8] | [9] | [10] | [11] | [12] | [13] | [14] | [16] | [19]
active: [6] 3.97 µM | [15] 28.7 µM and 11 µM

CSC1=N[C@@](C)(c2ccccc2)C(=O)N1Nc1ccccc1
active: [4] 9.4 µM | [15] 11.5 µM
not listed: [17] | [18]
inactive: all other assays above

Nc1nc(N)nc(NC2CC2)n1
not listed: [3]
inactive: all other assays above

CCCCN(CC)c1c([N+](=O)[O-])cc(C(F)(F)F)cc1[N+](=O)[O-]
active: [4] 20 µM
not listed: [17] | [18]
inactive: all other assays above

CC[C@H](C)[C@H]1O[C@]2(C=C[C@@H]1C)C[C@@H]1C[C@@H](C/C=C(\C)[C@@H](O[C@H]3C[C@H](OC)[C@@H](O[C@H]4C[C@H](OC)[C@@H](NC)[C@H](C)O4)[C@H](C)O3)[C@@H](C)/C=C/C=C3\CO[C@@H]4[C@H](O)C(C)=C[C@@H](C(=O)O1)[C@]34O)O2
active: [1] 1.73 µM | [4] 8.45 µM | [17] 7.15 µM | [20] 8.8 µM | [5] 9.47 µM | [6] 6.98 µM | [7] 5.78 µM | [10] 14.2 µM | [11] 12.6 µM | [12] 11.6 µM | [14] 12.9 µM | [15] 5.53 µM | [16] 13.7 µM | [19] 9.71 µM
inactive: [2] | [8] | [9] | [13]

CCOP(=S)(OCC)Oc1ccc([N+](=O)[O-])cc1
not listed: [18]
inactive: all other assays above

CCCSP(=O)(OCC)SCCC
not listed: [20]
inactive: all other assays above

CCOP(=O)(OCC)Oc1cc(C)nc(C(C)C)n1
active: [13] 20 µM
not listed: [3] | [18]
inactive: all other assays above

CCOP(=O)(NC(C)C)Oc1ccc(SC)c(C)c1 (centres undefined)
active: [7] 5.54 µM
not listed: [20]
inactive: all other assays above

C=C(C)[C@H]1Cc2c(ccc3c2O[C@@H]2COc4cc(OC)c(OC)cc4[C@@H]2C3=O)O1
active: [1] 4.41 µM | [2] 3.97 µM | [3] 6.33 µM | [4] 8.68 µM | [15] 3.97 µM
not listed: [17]
inactive: all other assays above

CN1COCN(Cc2cnc(Cl)s2)C1=N[N+](=O)[O-]
not listed: [17] | [20]
inactive: all other assays above

CNC(=O)ON=C(C)SC
not listed: [17] | [20]
inactive: all other assays above
